The values below come from ChEMBL document CHEMBL3988442, “University of Dundee, Small-Polar-MMV Screening Library” (2021).

SMILES strings stand for the structures. For some of these results: Results with a measured potency or affinity are listed apart.

Holding throughout (set-up): scale not given: direction of the effect not stated beside the values
Assay [1] has as its target Protein translocase subunit SecA (Escherichia coli (strain K12)) (UniProt P10408). Kind of assay: Assay to Identify E. coli SecA ATPase Inhibitors. The class given is functional. Particulars: 30 µM.
The target in assay [2] is T1, Ubiquitin-activating enzyme e1, putative (Leishmania donovani (strain BPK282A1)) (UniProt E9BSI1).
T1 sequence (whole entry): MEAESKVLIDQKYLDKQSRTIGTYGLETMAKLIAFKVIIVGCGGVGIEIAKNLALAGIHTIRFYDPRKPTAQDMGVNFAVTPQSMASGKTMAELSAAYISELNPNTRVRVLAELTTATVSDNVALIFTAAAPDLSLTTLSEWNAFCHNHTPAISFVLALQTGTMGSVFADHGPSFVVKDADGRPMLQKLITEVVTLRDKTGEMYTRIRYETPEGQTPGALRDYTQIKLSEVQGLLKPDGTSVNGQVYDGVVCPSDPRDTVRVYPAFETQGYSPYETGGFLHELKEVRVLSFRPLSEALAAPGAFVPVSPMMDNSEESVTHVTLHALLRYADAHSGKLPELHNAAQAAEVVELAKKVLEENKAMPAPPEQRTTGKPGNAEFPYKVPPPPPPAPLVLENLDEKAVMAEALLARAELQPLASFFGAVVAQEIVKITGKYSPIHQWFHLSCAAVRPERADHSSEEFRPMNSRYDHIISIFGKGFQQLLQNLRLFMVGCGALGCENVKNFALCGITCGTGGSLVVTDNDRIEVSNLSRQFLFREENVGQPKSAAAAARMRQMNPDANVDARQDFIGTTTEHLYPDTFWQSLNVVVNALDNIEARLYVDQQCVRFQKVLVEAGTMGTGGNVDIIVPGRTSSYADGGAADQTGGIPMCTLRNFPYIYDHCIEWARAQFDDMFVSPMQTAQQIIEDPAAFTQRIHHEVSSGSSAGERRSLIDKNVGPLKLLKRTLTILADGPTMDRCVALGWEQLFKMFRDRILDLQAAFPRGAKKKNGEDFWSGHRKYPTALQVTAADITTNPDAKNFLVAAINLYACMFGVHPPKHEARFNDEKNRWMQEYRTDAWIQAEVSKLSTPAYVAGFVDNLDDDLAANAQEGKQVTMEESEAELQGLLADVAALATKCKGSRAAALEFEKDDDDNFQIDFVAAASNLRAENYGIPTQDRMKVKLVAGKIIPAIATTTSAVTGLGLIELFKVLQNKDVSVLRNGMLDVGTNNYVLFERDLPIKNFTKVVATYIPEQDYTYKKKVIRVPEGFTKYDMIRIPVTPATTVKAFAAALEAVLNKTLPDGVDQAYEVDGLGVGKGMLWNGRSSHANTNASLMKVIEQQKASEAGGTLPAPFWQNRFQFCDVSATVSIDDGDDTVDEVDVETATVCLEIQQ
As to the kind of experiment: Leishmania donovani Ubiquitin Activating Enzyme (LdE1). The class given is functional. Particulars: 30 µM.

In assay [3] the target is AMP-activated protein kinase, AMPK (Homo sapiens) (UniProt P54646+O43741+P54619+Q9UGJ0+Q9Y478+Q13131+Q9UGI9). Kind of assay: AMP-dependent Kinase enzyme assay. An in vitro enzyme assay that detects ADP turnover that is directly proportional to AMPK activity. This uses naive AMPK that is activated during the assay with MK-8722. The note with it: 30 µM. Type of assay: functional.

Assay [4] addresses Sialic acid-binding Ig-like lectin 9 (Homo sapiens) (UniProt Q9Y336). As to the kind of experiment: Hs-Siglec9 ALPHAscreen SOP 20170721. Particulars: 10 µM. (In general: Alpha assays give light when donor and acceptor beads are brought close together.)
For another assay, the system named is Trypanosoma cruzi. Kind of assay: Trypanosoma cruzi phosphomannomutase and mannose-1-phosphate guanylyltransferase assay. The note with it: 10 µM. The class given is functional.
Assay [5] deals with T2, Arginase-2, mitochondrial (Homo sapiens) (UniProt P78540).
T2 sequence (whole entry): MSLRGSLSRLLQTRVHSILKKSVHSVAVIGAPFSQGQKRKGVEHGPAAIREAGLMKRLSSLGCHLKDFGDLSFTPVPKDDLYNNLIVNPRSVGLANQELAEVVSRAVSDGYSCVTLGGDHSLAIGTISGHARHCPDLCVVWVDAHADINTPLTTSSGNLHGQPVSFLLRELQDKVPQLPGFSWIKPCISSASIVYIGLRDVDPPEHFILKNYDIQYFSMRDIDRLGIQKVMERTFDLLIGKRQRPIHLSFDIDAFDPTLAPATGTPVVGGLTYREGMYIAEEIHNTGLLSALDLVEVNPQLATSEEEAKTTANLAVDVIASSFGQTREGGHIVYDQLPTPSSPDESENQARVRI
As to the kind of experiment: in vitro enzyme assay to detect the production of urea directly proportional to the activity of Arginase II. Note: in the data most compounds retested in dose-response had high values. Type of assay: functional. Particulars: 33.3 µM.

Assay [6] concerns the target T3, Proteasome subunit beta (Trypanosoma cruzi) (UniProt O96673).
T3 sequence (whole entry): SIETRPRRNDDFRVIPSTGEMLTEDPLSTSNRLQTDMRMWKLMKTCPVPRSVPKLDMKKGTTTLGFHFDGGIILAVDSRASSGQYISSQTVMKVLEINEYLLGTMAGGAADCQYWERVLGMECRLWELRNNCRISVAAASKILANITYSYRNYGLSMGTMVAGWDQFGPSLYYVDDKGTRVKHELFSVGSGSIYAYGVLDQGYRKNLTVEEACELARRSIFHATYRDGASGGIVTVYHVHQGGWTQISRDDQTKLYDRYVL
As to the kind of experiment: Trypanosoma cruzi proteasome chymotrypsin-like activity (TcProtChymo) assay. Note: in the data most compounds retested in dose-response had high values. The note with it: 9.37 µM. Type of assay: functional.

For another assay, the species on record is Homo sapiens. Kind of assay: To identify inhibition of the IFN signalling (Jak-Stat) pathway via expression of an eGFP reporter gene under the control of an IFN-stimulated response element (ISRE) containing MxA promoter. The class given is functional. The note with it: 30 µM. For orientation: A reporter such as luciferase makes a cellular process visible.

For assay [7], the target named is T4, Tyrosyl-tRNA synthetase, putative (Trypanosoma cruzi (strain CL Brener)) (UniProt Q4DSP6).
T4 sequence (whole entry): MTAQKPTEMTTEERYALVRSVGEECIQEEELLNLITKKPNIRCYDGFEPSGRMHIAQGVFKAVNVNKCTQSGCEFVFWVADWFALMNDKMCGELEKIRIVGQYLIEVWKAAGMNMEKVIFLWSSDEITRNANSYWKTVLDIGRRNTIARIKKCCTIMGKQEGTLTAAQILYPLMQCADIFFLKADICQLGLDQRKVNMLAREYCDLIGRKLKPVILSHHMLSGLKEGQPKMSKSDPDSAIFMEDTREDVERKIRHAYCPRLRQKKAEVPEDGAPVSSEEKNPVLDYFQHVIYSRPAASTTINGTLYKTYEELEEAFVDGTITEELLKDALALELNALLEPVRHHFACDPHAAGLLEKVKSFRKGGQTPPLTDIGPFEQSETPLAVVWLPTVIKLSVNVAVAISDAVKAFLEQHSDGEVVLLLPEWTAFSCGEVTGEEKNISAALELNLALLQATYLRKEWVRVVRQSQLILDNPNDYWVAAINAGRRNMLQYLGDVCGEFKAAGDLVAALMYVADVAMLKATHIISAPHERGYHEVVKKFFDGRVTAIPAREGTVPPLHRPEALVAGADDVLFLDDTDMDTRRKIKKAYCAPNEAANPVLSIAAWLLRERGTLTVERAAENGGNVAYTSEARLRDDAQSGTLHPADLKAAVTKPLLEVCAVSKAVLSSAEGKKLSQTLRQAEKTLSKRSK
Kind of assay: Trypanosoma cruzi tyrosyl tRNA synthetase (TcYRS) _High Tyrosine SOP. Note: in the data most compounds retested in dose-response had high values. The class given is functional. Particulars: 30 µM.

The target of assay [8] is T4, Tyrosyl-tRNA synthetase, putative (Trypanosoma cruzi (strain CL Brener)). As to the kind of experiment: Trypanosoma cruzi tyrosyl tRNA synthetase (TcYRS) SOP. Type of assay: functional. The note with it: 30 µM.
For assay [9], the target named is Chromo domain-containing protein 1 (Saccharomyces cerevisiae (strain ATCC 204508 / S288c) (Baker's yeast)) (UniProt P32657). As to the kind of experiment: ScCHD-1 Enzyme Inhibition Assay. Note: in the data most compounds retested in dose-response had high values. Type of assay: functional. Particulars: 30 µM.
Chain of Chromo domain-containing protein 1 (Saccharomyces cerevisiae (strain ATCC 204508 / S288c) (Baker's yeast)) (P32657 whole entry, the tested form may be a part): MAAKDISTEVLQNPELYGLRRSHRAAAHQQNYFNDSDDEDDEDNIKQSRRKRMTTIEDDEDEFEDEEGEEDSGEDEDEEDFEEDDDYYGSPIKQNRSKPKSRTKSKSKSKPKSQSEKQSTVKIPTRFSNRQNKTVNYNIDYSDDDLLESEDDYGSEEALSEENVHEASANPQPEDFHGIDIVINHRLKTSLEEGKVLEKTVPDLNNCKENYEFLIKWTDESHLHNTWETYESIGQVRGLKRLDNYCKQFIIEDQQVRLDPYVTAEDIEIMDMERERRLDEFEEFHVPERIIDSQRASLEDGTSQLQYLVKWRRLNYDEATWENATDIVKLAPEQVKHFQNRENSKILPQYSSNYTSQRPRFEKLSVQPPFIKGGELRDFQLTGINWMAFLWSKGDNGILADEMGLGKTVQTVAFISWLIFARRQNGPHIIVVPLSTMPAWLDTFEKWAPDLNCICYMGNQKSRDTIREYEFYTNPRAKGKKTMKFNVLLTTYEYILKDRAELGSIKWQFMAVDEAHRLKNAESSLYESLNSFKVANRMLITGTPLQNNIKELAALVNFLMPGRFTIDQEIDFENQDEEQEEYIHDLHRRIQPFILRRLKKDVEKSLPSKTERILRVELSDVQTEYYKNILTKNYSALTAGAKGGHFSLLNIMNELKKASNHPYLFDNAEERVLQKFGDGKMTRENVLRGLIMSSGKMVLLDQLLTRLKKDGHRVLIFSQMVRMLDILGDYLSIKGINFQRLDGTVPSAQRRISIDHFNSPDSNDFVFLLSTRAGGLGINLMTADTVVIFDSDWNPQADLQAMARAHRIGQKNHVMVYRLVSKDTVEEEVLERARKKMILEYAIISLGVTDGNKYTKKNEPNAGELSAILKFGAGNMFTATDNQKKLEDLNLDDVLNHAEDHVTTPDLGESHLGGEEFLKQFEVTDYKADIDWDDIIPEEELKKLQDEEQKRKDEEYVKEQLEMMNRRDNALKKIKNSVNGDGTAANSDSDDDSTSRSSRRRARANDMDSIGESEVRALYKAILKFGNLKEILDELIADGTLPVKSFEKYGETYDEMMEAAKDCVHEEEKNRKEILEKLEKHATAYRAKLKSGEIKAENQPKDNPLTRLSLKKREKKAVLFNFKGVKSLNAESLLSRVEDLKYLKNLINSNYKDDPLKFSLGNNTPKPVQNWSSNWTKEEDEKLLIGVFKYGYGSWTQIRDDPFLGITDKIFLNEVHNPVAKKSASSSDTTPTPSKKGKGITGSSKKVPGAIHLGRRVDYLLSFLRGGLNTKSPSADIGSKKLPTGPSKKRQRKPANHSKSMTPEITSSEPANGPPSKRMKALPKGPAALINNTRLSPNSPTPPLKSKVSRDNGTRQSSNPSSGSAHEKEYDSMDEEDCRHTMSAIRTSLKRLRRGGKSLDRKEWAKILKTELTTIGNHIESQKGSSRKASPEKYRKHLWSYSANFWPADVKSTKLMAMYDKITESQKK

Chain of Sialic acid-binding Ig-like lectin 9 (Homo sapiens) (Q9Y336 whole entry): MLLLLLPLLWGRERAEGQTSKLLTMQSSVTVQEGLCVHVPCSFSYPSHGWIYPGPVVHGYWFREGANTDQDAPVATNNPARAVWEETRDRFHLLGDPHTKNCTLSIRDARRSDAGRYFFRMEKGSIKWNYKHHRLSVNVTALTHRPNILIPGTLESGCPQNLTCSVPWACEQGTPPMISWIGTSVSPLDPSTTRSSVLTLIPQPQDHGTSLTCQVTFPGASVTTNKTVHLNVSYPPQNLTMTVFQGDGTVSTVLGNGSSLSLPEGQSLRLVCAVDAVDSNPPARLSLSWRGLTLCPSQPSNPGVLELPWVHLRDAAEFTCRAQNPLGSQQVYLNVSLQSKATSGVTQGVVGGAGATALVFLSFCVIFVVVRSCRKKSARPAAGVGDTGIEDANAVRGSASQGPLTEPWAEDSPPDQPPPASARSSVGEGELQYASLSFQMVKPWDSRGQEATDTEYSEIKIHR
Chain of Protein translocase subunit SecA (Escherichia coli (strain K12)) (P10408 whole entry): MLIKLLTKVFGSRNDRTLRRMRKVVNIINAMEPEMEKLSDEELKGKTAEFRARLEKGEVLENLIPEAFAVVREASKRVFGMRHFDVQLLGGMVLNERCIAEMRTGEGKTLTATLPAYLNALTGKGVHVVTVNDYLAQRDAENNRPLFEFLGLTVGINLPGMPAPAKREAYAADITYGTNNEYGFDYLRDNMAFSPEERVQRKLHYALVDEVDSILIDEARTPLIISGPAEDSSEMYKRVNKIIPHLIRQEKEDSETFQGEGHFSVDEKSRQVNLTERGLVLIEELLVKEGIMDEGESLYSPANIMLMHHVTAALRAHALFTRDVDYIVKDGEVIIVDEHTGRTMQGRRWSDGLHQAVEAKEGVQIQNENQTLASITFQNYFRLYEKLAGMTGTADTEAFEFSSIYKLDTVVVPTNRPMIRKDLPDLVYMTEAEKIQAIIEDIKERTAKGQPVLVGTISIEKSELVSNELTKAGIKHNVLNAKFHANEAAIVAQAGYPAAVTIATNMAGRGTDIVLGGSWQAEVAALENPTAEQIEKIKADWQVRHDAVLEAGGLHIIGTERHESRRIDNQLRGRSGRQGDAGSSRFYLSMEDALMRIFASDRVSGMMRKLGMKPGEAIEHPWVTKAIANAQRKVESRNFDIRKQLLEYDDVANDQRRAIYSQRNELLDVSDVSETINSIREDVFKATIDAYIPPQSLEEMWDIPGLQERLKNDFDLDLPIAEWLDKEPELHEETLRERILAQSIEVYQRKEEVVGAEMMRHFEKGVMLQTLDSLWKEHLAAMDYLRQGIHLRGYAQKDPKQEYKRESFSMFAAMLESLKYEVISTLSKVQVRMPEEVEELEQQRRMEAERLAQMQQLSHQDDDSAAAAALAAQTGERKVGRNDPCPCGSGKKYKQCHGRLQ

Regarding `CC(CNCc1ccc(Cl)c(Cl)c1)Oc1ccccn1` (stereo unspecified), the Percent Effect in [1] was -2.19%; in assay [2], 12%; in assay [3], 0.69%; in assay [4] it was -3.31%; with Trypanosoma cruzi it was 4.91%; in assay [5] it was -7.22%. Moreover, the Percent Effect in assay [6] is 20.5%; in the assay filed under Homo sapiens, 26.5%; in [7], 6.35%; in [8] it was 10.3%; in assay [9], -11.8%.
Consider `COc1c(CNCc2ccc(C(=O)N(C)C)cc2)c(C)nn1C`, for which the Percent Effect was -4.19% in assay [1]; 1.27% in assay [2]; 7.36% in assay [3]; -0.0396% in assay [4]; 2.97% with Trypanosoma cruzi; 1.07% in [5]. Further, the Percent Effect in assay [6] is 8.23%; in the assay listed under Homo sapiens, 27.1%; in [7], 3.12%; in assay [8], 7.59%; in assay [9] it was -4.86%.
Turning to `Cc1noc(C)c1C(=O)N1CCCC1c1c(C)nn(C)c1Cl` (stereo unspecified), the Percent Effect in assay [1] was -4.44%; in assay [2], 7.59%; in [3], -2.1%; in assay [4], 8.04%; in the assay with Trypanosoma cruzi, 5.38%; in assay [5] it was -4.56%. Further, the Percent Effect was -1.72% in assay [6]; 4.02% in the assay filed under Homo sapiens; 2.46% in assay [7]; 8.86% in [8]; -0.777% in [9].
For the molecule `COCC1CCN(c2cc(C3CN(C)CCO3)nc(C)n2)CC1` (stereo unspecified), the Percent Effect in [1] is -3.57%; in assay [2] it was -5.33%; in assay [3], 6.9%; in assay [4] it was -0.404%; in the assay on Trypanosoma cruzi, -1.77%; in [5], 0.233%. The Percent Effect in [6] is 2.38%; in the assay filed under Homo sapiens, 6.27%; in [7], -1.06%; in assay [8] it was -3.85%; in assay [9], 9.94%.
Consider `CN(C)[C@@H]1CCN(c2ncccn2)[C@H]1Cc1ccccc1`, for which the Percent Effect in assay [1] is -5.52%; in assay [2] it was 5.2%; in assay [3], 0.378%; in assay [4] it was 3.63%; with Trypanosoma cruzi, 2.06%; in assay [5] it was -1.38%. Moreover, the Percent Effect was 8.65% in assay [6]; -3.26% in the assay filed under Homo sapiens; 2.15% in assay [7]; 6.17% in assay [8]; 1.34% in assay [9].
`O=C(c1ccnnc1)N1C[C@@H]2CC[C@H](Oc3cccc(F)c3)[C@@H]2C1`: the Percent Effect in [1] is -4.43%; in assay [2], -1.35%; in assay [3], 15.2%; in assay [4], -2.19%; with Trypanosoma cruzi it was -6.13%; in [5], 1.16%. The Percent Effect in assay [6] was 2.34%; in the assay filed under Homo sapiens it was -7.87%; in assay [7], 1.07%; in assay [8], -3.9%; in [9] it was -7.63%.
`Cc1cccc(S(=O)(=O)NCC(C)N2CCN(C)CC2)c1Cl` (stereo unspecified): the Percent Effect in [1] was -5.19%; in assay [2] it was 2.6%; in assay [3], -2.53%; in [4], -0.382%; in the assay on Trypanosoma cruzi it was -0.492%; in [5] it was -2.76%. The Percent Effect is 2.83% in assay [6]; 7.45% in the assay filed under Homo sapiens; 0% in [7]; 3.7% in assay [8]; 0.187% in assay [9].
With `Cn1cc(C(=O)Nc2ccc3c(c2)CN(C(=O)c2ccco2)CC3)nn1`, the Percent Effect was -2.6% in [1]; 7.79% in assay [2]; 7.19% in [3]; 9.07% in assay [4]; 3.65% with Trypanosoma cruzi; -5.81% in assay [5]. The Percent Effect is 7.66% in assay [6]; 0.998% in the assay listed under Homo sapiens; 4.23% in assay [7]; 11.5% in [8]; -7.06% in assay [9].
For `COc1ncccc1NC(=O)NCC(O)c1ccc(F)cc1F` (stereo unspecified), the Percent Effect in [1] was -1.59%; in [2], -6.33%; in [3], 2.46%; in [4] it was 1.59%; in the assay on Trypanosoma cruzi, -3.79%; in [5], 5.38%. Moreover, the Percent Effect was 20.6% in assay [6]; 15.3% in the assay filed under Homo sapiens; 2.08% in assay [7]; 5.06% in assay [8]; -13.8% in assay [9].
Consider `COc1ccc(OCc2cc(C(=O)N3CCN[C@H](C)C3)n[nH]2)c(Cl)c1`, for which the Percent Effect is -0.706% in [1]; 5.41% in assay [2]; 0.0243% in assay [3]; -0.0327% in assay [4]; -4.63% in the assay with Trypanosoma cruzi; 2.86% in assay [5]. Also, the Percent Effect in assay [6] was 14.5%; in the assay filed under Homo sapiens, 5.15%; in assay [7] it was 2.65%; in assay [8], 9.76%; in [9], -3.55%.
With `CCn1ccnc1CN1CCC(CNC(=O)c2ccc(C)nc2)C1` (stereo unspecified), the Percent Effect is -0.749% in assay [1]; 10.4% in assay [2]; 4.72% in [3]; 15.7% in [4]; 6.39% with Trypanosoma cruzi; -1.38% in [5]. Also, the Percent Effect in [6] was 12%; in the assay listed under Homo sapiens, 15.6%; in assay [7], 8.6%; in assay [8] it was 16.1%; in assay [9] it was -3.08%.
